Calls of active or inactive are those of the source. How the source made its calls: active means hit-call score of the fitted dose curve at least 0.9, where 1 is the maximum; inactive means score below 0.9.

What all share (conditions): mRNA level, 48 h; actives raise or lower the signal
Read-out in test [1]: Pro-epidermal growth factor (Homo sapiens) (UniProt P01133)
In words: LTEA_HepaRG_EGF: Life Technologies and Expression Analysis (LTEA) Assay for Epidermal growth factor (EGF) using HepaRG (AID 2283489). In outline:
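HepaRG cells (~100,000/well, 48 h pre-culture) exposed in duplicate for 48 h in serum-free induction medium to 8 half-log concentrations up to 100 uM in 0.5% DMSO. EGF mRNA by qRT-PCR, normalized to ACTB/GAPDH/POLR2A; bidirectional fit versus DMSO.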

Read-out in test [2]: Ezrin (EZR), EZR (gene 7430)
In words: LTEA_HepaRG_EZR: Life Technologies and Expression Analysis (LTEA) Assay for Ezrin (EZR) using HepaRG (AID 2283491). In outline:
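EZR transcript levels came from Fluidigm qRT-PCR and were normalized to three housekeeping genes after 48 h chemical exposure of HepaRG cells. Dosing used an 8-point half-log series with a 100 uM top concentration in 0.5% DMSO, tested in duplicate; both directions were fitted versus vehicle.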

Read-out in test [3]: Cytochrome P450 3A7 (Homo sapiens) (UniProt P24462)
In words: LTEA_HepaRG_CYP3A7: Life Technologies and Expression Analysis (LTEA) Assay for CYP3A7 using HepaRG (AID 2283492). Summed up: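 Differentiated HepaRG cells in serum-free induction medium exposed 48 h in duplicate to 8-point half-log series from 100 uM top in 0.5% DMSO. CYP3A7 mRNA by qRT-PCR, normalized to ACTB/GAPDH/POLR2A, bidirectional fit versus DMSO.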

Read-out in a further test: CYP3A5 (gene 1577)
Nature of the test: LTEA_HepaRG_CYP3A5: Life Technologies and Expression Analysis (LTEA) Assay for CYP3A5 using HepaRG (AID 2283493). Summed up:
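Human HepaRG hepatic cells receive 48 h chemical treatment at eight concentrations (half-log steps from 100 uM) in 0.5% DMSO. Expression of CYP3A5 is quantified by Fluidigm qRT-PCR and normalized to three reference genes.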

Read-out in test [4]: Fatty Acid-Binding Protein 1 (FABP1), FABP1 (gene 2168)
Nature of the test: LTEA_HepaRG_FABP1: Life Technologies and Expression Analysis (LTEA) Assay for Fatty Acid-Binding Protein 1 (FABP1) using HepaRG (AID 2283494). Summed up:
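qRT-PCR readout of FABP1 transcript (normalized to three housekeeping genes) after 48 h chemical exposure of HepaRG cells; eight concentrations, half-log steps, max 100 uM, 0.5% DMSO vehicle; gain or loss fitted relative to DMSO baseline.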

Read-out in test [5]: Cytochrome P450 4A22 (Homo sapiens) (UniProt Q5TCH4)
Nature of the test: LTEA_HepaRG_CYP4A22: Life Technologies and Expression Analysis (LTEA) Assay for Cytochrome P450 4A22 (CYP4A22) using HepaRG (AID 2283495). In outline: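 Differentiated HepaRG cells in serum-free induction medium exposed 48 h in duplicate to eight half-log concentrations up to 100 uM in 0.5% DMSO. CYP4A22 mRNA quantified by TaqMan qRT-PCR, normalized to ACTB, GAPDH and POLR2A; bidirectional fit versus DMSO.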

Read-out in test [6]: Cytochrome P450 7A1 (Homo sapiens) (UniProt P22680)
Nature of the test: LTEA_HepaRG_CYP7A1: Life Technologies and Expression Analysis (LTEA) Assay for Cytochrome P450 7A1 (CYP7A1) using HepaRG (AID 2283496). In outline: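 HepaRG, 48 h exposure, 8-pt half-log series from 100 uM, 0.5% DMSO vehicle, duplicates. Readout: TaqMan qRT-PCR mRNA vs three housekeeping genes; bidirectional curve fit against DMSO baseline.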

Read-out in test [7]: Glutathione S-Transferase (GSTA2), GSTA2 (gene 2939)
Nature of the test: LTEA_HepaRG_GSTA2: Life Technologies and Expression Analysis (LTEA) Assay for Glutathione S-Transferase (GSTA2) using HepaRG (AID 2283497). Summed up: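 qRT-PCR readout of GSTA2 transcript, normalized to three housekeeping genes, fitted bidirectionally against 0.5% DMSO baseline. Differentiated HepaRG cells received compound for 48 h at 8 concentrations (top 100 uM, half-log steps).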

Read-out in test [8]: Glutamate-cysteine ligase catalytic (GCLC), GCLC (gene 2729)
Nature of the test: LTEA_HepaRG_GCLC: Life Technologies and Expression Analysis (LTEA) Assay for Glutamate-cysteine ligase catalytic (GCLC) using HepaRG (AID 2283498). In outline: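 HepaRG, 48 h exposure, 8-pt half-log series from 100 uM, 0.5% DMSO vehicle; TaqMan qRT-PCR for GCLC mRNA, housekeeping-normalized; bidirectional curve fit vs DMSO baseline.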

Read-out in test [9]: growth arrest and DNA damage 45 (GADD45G), GADD45G (gene 10912)
Nature of the test: LTEA_HepaRG_GADD45G: Life Technologies and Expression Analysis (LTEA) Assay for growth arrest and DNA damage 45 (GADD45G) using HepaRG (AID 2283499). In outline: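 Differentiated human HepaRG cells, 48 h post-plating, exposed 48 h in serum-free induction medium to 8 half-log concentrations (top 100 uM, 0.5% DMSO) in duplicate. GADD45G mRNA measured by Fluidigm TaqMan qRT-PCR, normalized to ACTB, GAPDH, POLR2A; bidirectional fit versus DMSO.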

Read-out in test [10]: Glutamate-cysteine ligase regulatory (GCLM), GCLM (gene 2730)
In words: LTEA_HepaRG_GCLM: Life Technologies and Expression Analysis (LTEA) Assay for Glutamate-cysteine ligase regulatory (GCLM) using HepaRG (AID 2283500). Summed up:
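Endpoint is GCLM transcript level by qRT-PCR, normalized to three housekeeping genes, after 48 h chemical exposure of human HepaRG cells (0.5% DMSO vehicle, top 100 uM, half-log dilutions). Fitting was bidirectional relative to DMSO.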

Read-out in test [11]: Glutathione S-transferase M3 (GSTM3), GSTM3 (gene 2947)
Nature of the test: LTEA_HepaRG_GSTM3: Life Technologies and Expression Analysis (LTEA) Assay for Glutathione S-transferase M3 (GSTM3) using HepaRG (AID 2283501). Summed up:
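Differentiated human HepaRG cells were exposed in duplicate for 48 h in serum-free induction medium, 8 points from 100 uM top in half-log steps, 0.5% DMSO. GSTM3 mRNA was measured by TaqMan qRT-PCR, normalized to ACTB, GAPDH and POLR2A; bidirectional fit versus DMSO.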

Read-out in test [12]: Heat shock 70 kDa protein 1 (HSPA1A), gene 3303
Nature of the test: LTEA_HepaRG_HSPA1A: Life Technologies and Expression Analysis (LTEA) Assay for Heat shock 70 kDa protein 1 (HSPA1A) using HepaRG (AID 2283502). Summed up: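 Cells were plated and cultured for 48 h, then switched to serum-free induction medium. Chemicals were added at eight half-log concentrations up to 100 uM for 48 h. RNA was then isolated and HSPA1A measured by qRT-PCR with bidirectional curve fitting against DMSO.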

Read-out in test [13]: 3-Hydroxy-3-Methylglutaryl-CoA Synthase 2 (HMGCS2), HMGCS2 (gene 3158)
Nature of the test: LTEA_HepaRG_HMGCS2: Life Technologies and Expression Analysis (LTEA) Assay for 3-Hydroxy-3-Methylglutaryl-CoA Synthase 2 (HMGCS2) using HepaRG (AID 2283504). In outline:
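Human HepaRG cells in serum-free induction medium were exposed in duplicate for 48 h to 8-point half-log series from 100 uM top in 0.5% DMSO. HMGCS2 mRNA measured by TaqMan qRT-PCR, normalised to ACTB, GAPDH, POLR2A; bidirectional fit versus DMSO.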

Read-out in the next test: HGF (gene 3082)
In words: LTEA_HepaRG_HGF: Life Technologies and Expression Analysis (LTEA) Assay for Hepatocyte Growth Facto (HGF) using HepaRG (AID 2283505). In outline: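 Differentiated HepaRG cells in serum-free induction medium exposed 48 h in duplicate, 8 half-log concentrations from 100 uM in 0.5% DMSO. HGF mRNA by qRT-PCR, normalised to ACTB, GAPDH, POLR2A; bidirectional fitting.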

Read-out in test [14]: Insulin Like Growth Factor 1 (IGF1), IGF1 (gene 3479)
Nature of the test: LTEA_HepaRG_IGF1: Life Technologies and Expression Analysis (LTEA) Assay for Insulin Like Growth Factor 1 (IGF1) using HepaRG (AID 2283506). Summed up:
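Cells are thawed, plated and cultured 48 h, then exposed in duplicate to chemical (highest 100 uM, half-log steps, 0.5% DMSO) for another 48 h. Total RNA is analysed by Fluidigm qRT-PCR for IGF1 expression relative to vehicle.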

Read-out in test [15]: Intercellular Adhesion Molecule 1 (ICAM1), ICAM1 (gene 3383)
Nature of the test: LTEA_HepaRG_ICAM1: Life Technologies and Expression Analysis (LTEA) Assay for Intercellular Adhesion Molecule 1 (ICAM1) using HepaRG (AID 2283507). Summed up: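 Differentiated human HepaRG cells in serum-free induction medium exposed 48 h in duplicate to 8 half-log concentrations (top 100 uM, 0.5% DMSO). ICAM1 mRNA quantified by TaqMan qRT-PCR, normalized to ACTB, GAPDH and POLR2A; bidirectional fitting versus DMSO.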

Read-out in test [16]: Insulin-like growth factor-binding protein 1 (IGFBP1), IGFBP1 (gene 3484)
In words: LTEA_HepaRG_IGFBP1: Life Technologies and Expression Analysis (LTEA) Assay for Insulin-like growth factor-binding protein 1 (IGFBP1) using HepaRG (AID 2283508). In outline:
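HepaRG cells, plated 48 h then switched to serum-free induction medium, exposed in duplicate for 48 h to 8-point half-log series from 100 uM in 0.5% DMSO. mRNA measured by qRT-PCR, normalized to ACTB/GAPDH/POLR2A; bidirectional fit versus DMSO.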

Read-out in test [17]: Early growth response protein 1 (EGR1) transcription factor, EGR1 (gene 1958)
In words: LTEA_HepaRG_EGR1: Life Technologies and Expression Analysis (LTEA) Assay for Early growth response protein 1 (EGR1) transcription factor using HepaRG (AID 2283490). Summed up: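 HepaRG, 48 h exposure, 8-pt half-log series from 100 uM, 0.5% DMSO vehicle; EGR1 transcript by TaqMan qRT-PCR (Fluidigm array), housekeeping-normalized; bidirectional fit relative to DMSO baseline.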

Read-out in test [18]: Hypoxia-inducible factor 1-alpha (Homo sapiens) (UniProt Q16665)
Nature of the test: LTEA_HepaRG_HIF1A: Life Technologies and Expression Analysis (LTEA) Assay for Hypoxia-inducible factor 1 (HIF1A) Trancription factor using HepaRG (AID 2283503). In outline:
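HIF1A transcript level read by qRT-PCR (ACTB, GAPDH, POLR2A normalization) after 48 h chemical exposure of HepaRG cultures. Eight half-log concentrations, top 100 uM, 0.5% DMSO vehicle, duplicates; bidirectional curve fit against DMSO baseline.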

Sequence of Cytochrome P450 3A7 (Homo sapiens) (P24462 whole entry, looked up): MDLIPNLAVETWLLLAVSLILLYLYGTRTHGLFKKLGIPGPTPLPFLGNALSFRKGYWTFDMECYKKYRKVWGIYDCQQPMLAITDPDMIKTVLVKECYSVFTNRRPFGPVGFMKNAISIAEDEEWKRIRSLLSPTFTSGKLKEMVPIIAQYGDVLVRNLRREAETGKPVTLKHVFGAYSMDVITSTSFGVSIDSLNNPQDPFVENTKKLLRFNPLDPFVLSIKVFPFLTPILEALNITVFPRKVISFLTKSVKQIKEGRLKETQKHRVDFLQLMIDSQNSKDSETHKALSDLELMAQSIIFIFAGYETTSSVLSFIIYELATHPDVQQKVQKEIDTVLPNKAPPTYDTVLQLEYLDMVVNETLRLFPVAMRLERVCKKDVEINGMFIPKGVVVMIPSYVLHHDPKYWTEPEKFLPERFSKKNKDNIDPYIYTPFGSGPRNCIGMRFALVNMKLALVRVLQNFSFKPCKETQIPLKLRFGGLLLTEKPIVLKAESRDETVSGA
Sequence of Hypoxia-inducible factor 1-alpha (Homo sapiens) (Q16665 whole entry, looked up): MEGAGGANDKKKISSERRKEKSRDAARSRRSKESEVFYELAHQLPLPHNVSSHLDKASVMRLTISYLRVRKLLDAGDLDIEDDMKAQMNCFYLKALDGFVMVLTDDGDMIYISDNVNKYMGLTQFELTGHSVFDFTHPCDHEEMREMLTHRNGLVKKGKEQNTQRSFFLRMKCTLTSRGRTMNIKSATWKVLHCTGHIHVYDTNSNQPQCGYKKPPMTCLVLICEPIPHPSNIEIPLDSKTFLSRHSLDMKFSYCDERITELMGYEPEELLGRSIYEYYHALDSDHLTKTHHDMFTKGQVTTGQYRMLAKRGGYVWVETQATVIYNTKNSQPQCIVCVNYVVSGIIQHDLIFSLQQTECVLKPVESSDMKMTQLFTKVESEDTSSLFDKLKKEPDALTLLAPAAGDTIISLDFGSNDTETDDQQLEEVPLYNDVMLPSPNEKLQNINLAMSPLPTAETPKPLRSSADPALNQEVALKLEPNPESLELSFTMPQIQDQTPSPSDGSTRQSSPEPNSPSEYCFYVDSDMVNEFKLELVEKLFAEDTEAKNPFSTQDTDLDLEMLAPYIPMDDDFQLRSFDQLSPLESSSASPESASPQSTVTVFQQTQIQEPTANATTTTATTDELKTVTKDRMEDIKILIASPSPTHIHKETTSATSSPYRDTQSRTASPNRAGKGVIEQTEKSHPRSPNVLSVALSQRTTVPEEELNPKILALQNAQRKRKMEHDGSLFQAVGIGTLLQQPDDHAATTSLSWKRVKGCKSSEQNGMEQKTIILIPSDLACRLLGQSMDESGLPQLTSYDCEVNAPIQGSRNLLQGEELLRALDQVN

Turning to `CC(=O)Oc1ccccc1C(=O)O`, the compound was called inactive (in test [1]; in test [2]; in [3]; with CYP3A5 (gene 1577); in test [4]; in test [5]). Moreover, the call in test [6], in test [7], in test [8], in test [9], in test [10] and in [11] was inactive. For the same compound, the outcome (in test [12]; in test [13]; with HGF (gene 3082); in test [14]; in test [15]; in test [16]) was inactive.
Turning to `CCCCc1ccc2c(n1)[C@@H](c1ccc(OC)cc1C[C@H](C)C(=O)O)[C@H](C(=O)O)[C@H]2c1ccc2c(c1)OCO2`, the call (in test [17]; in test [2]; in test [3]; with CYP3A5 (gene 1577); in test [4]; in [5]) was inactive. Moreover, the compound was classed as inactive in [6], in test [7], in test [8], in test [9], in [10] and in test [11]. Further, the outcome in test [12], in test [18], in [13], in [14], in test [15] and in [16] was inactive.
Consider `COc1ccc2c(c1)c(CC(=O)O)c(C)n2C(=O)c1ccc(Cl)cc1`, for which the call (in [1]; in test [2]; in test [3]; in the test with CYP3A5 (gene 1577); in test [4]; in test [5]) was inactive. Also, the result in [6], in test [7], in test [8], in test [10], in test [11] and in test [18] was inactive. The compound was classed as inactive in test [13], in test [14] and in [16].
The AC50 is the concentration at which the activity in the assay is half-maximal. As for `COCCOCCOC`, the call (in [17]; in test [2]; in test [3]; in the test with CYP3A5 (gene 1577); in [4]; in [5]) was inactive. For the same compound, the outcome in [6], in [7], in [9], in test [13] and in [14] was inactive. Moreover, the AC50 is 2.1 µM (active) in test [8]; 925 nM (active) in test [10]; 2.14 µM (active) in test [11]; 9.92 µM (active) in [18]; 1.5 µM (active) with HGF (gene 3082); 870 nM (active) in test [15]. Moreover, the AC50 in test [16] is 683 nM (active).

Values taken from PubChem BioAssay (EPA / NIEHS).
